Source: PubChem BioAssay (National Center for Advancing Translational Sciences (NCATS))
HepG2 tox – qHTS for Inhibitors of TGF-b: Cytotox Counterscreen | HepG2 CAGA-GFP viability, ATP luminescence, 18 h | AID 588856, 2011 | 410,000 tested, 0.76% active | Potency, µM (titrated, usually from 46.1 µM), inactives show top-dose activity change, negative = cytotoxicity, usual class: cytotoxic; also: potency is read from the fitted curve at half-maximal effect
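HepG2 CAGA-GFP cells (1000/well, DMEM with 1% FBS) received compound, then TGF-beta at 500 pg/mL final, and were incubated 18 hours at 37 degrees C. Viability was read by CellTiter-Glo luminescence. Media-only wells were set as complete cell-killing and DMSO as no toxicity.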
TGFb inhibitor – qHTS for Inhibitors of TGF-b | AID 588855, 2011 | HepG2 CAGA-GFP TGF-b/SMAD3 reporter, GFP fluorescence, 18 h; TGF-beta stimulated, 500 pg/mL final | 410,000 tested, 1.2% active | Potency, µM (titrated, usually from 46.1 µM), for the others: at the highest dose activity, negative = inhibition, usual class: inhibitors; also: potency is read from the fitted curve at half-maximal effect; % is scaled to controls: 0 for no effect and ±100 for the full control effect; nearly all actives have a fitted effect of over 65% in size
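HEPG2 CAGA-GFP, 1000 cells/well; 2 h settle, 37 C; cpd via pin tool; TGF-b 500 pg/mL final; 18 h, 37 C; GFP imaging ex488/em500-530; %Activity normalised to -TGF-b and +DMSO controls; CRC fit, curve class.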
DT40 TDP1 no CPT – qHTS for Inhibitors of human tyrosyl-DNA phosphodiesterase 1 (TDP1): qHTS in cells in absence of CPT; DT40 Tdp1-/- hTDP1 cells, no CPT, ATP luminescence, 48 h; Potency, µM (doses to about 46.2 µM), inactives show at the highest dose activity change, negative = growth inhibition, most hits filed as inhibitors; 420,000 tested, 15% active; also: potency is read from the fitted curve at half-maximal effect; % is scaled to controls: 0 for no effect and ±100 for the full control effect; nearly all actives have a fitted effect of over 55% in size
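Readout: luminescence from CellTiter-Glo after 30 min in the dark at RT. Cells: DT40 Tdp1-/- with stable hTDP1, 400/well. Exposure: compounds alone, ≥48 hr, 37 °C.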
TDP1 cell CPT – qHTS for Inhibitors of human tyrosyl-DNA phosphodiesterase 1 (TDP1): qHTS in cells in presence of CPT; chicken DT40 Tdp1-/-;hTDP1 cells + 20 nM CPT, ATP luminescence, 48 h; Potency, µM (highest dose often 46.2 µM), inactives show at the top dose activity change, negative = growth inhibition, usual class: inhibitors; 420,000 tested, 12% active; AID 686979, 2013; also: potency is read from the fitted curve at half-maximal effect; % is scaled to controls: 0 for no effect and ±100 for the full control effect; nearly all actives have a fitted effect of over 55% in size
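Cell growth measured by CellTiter-Glo luminescence after a minimum 48 h, 37 C compound exposure with 20 nM CPT in Tdp1-knockout DT40 cells stably expressing hTDP1, seeded 400/well; qHTS titration format.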
TDP1 block – qHTS Assay for Inhibitors of Tyrosyl-DNA Phosphodiesterase (TDP1); recombinant TDP1, AlphaScreen DNA substrate cleavage; Potency, µM (top dose mostly 130 µM), for the others: top-dose activity change, negative = inhibition, actives largely listed as inhibitors; 350,000 tested, 0.28% active; AID 485290, 2010; also: potency is read from the fitted curve at half-maximal effect; % is scaled to controls: 0 for no effect and ±100 for the full control effect; nearly all actives have a fitted effect of over 40% in size
Target sequence (Q9NUW8 whole entry, looked up): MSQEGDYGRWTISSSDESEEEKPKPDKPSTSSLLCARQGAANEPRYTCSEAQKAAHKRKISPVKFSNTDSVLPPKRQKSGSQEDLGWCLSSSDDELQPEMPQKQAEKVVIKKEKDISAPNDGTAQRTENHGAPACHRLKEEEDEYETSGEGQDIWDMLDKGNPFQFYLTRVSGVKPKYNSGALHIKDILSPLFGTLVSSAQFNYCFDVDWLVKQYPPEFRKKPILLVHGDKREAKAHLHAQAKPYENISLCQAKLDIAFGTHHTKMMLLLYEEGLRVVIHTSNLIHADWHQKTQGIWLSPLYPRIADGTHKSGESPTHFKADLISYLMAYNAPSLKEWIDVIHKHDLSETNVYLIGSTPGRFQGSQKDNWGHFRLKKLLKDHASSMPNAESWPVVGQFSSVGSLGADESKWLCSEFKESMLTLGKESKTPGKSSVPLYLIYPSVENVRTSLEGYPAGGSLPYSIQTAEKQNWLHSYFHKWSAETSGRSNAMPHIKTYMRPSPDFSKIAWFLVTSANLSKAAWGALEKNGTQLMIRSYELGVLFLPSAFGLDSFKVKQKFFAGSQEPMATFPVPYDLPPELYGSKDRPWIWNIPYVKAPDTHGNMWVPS
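Signal: AlphaScreen proximity between streptavidin donor and anti-FITC acceptor beads on intact substrate. Reaction: Tdp1 1 nM, substrate 15 nM final, 5 min RT after 15 min compound preincubation.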
IL1B secr inh – qHTS for Inhibitors of Inflammasome Signaling: IL-1-beta AlphaLISA Primary Screen. THP-1 LPS/ATP IL-1B secretion, AlphaLISA, 16 h; stronger effect = lower value. activity change, % at 57.5 µM. 360,000 tested, 4.7% active. AID 743279, 2014; in the data active = activity change below about -50%; inconclusive = mostly about -30% to -49%; also: % is scaled to controls: 0 for no effect and ±100 for the full control effect
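THP-1 cells pretreated 1 hr with compounds (up to 57.5 uM final), then stimulated with LPS (250 ng/mL final) plus ATP (1.25 mM final); secreted IL-1B measured by AlphaLISA after 16 hr, decreased signal indicating inhibition.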
* hit, by the source's call; ? = inconclusive; . = not tested or not shown; [ ] = dose if it differs, or a comment. Rows were chosen to be rich in hits. Some 18% of all compounds tested hit in one or more screens of this group. Unless noted, calls follow the shape of the dose curve; as a rule, active = well fitted curve in the direction sought with a large enough effect; inconclusive = small, poorly fitted or top-dose-only effect, or another doubt; inactive = no such curve, though single readings can be large; an effect the other way counts as inactive or inconclusive.

SMILES	HepG2 tox	TGFb inhibitor	DT40 TDP1 no CPT	TDP1 cell CPT	TDP1 block	IL1B secr inh
CCCCc1c(O)nc2ccccn2c1=O	-39%	0%	1%	-8%	3%	23
COC(=O)c1cc(Nc2cc(C)c3ccc(O)cc3n2)cc(C(=O)OC)c1	-9%	-17%	-27%	?	.	-65*
COc1ccc(-c2ccc3oc(-c4ccc(OC)cc4)c(C#CCO)c3c2)cc1	-55%	?	?	23µM*	.	?
Cc1c(C(=O)Nc2cccc(C(F)(F)F)c2)sc2nc3n(c(=O)c12)CCCC3	-21%	-8%	8.2µM*	10µM*	6%	.
CN1C(=O)[C@H]2[C@@H](c3ccc(C(F)(F)F)cc3)N[C@]3(CCCN(Cc4ccc(Cl)cc4)C3=O)[C@H]2C1=O	-1%	-2%	16µM*	1%	.	11
Cc1ccc(S(=O)(=O)NC(=O)NC2=NC(C)(C)N(c3ccc(Cl)c(Cl)c3)C(N)=N2)cc1	-56%	-6%	1µM*	0.92µM*	.	16
COc1ccc(S(=O)(=O)Nc2ccc(-n3cnnn3)cc2)cc1Br	-6%	1%	-23%	?	2%	-7
CCOC(=O)c1cc([N+](=O)[O-])cc([N+](=O)[O-])c1Sc1ncnc2nc[nH]c12	-101%	13µM*	2.6µM*	1.8µM*	.	-100*
CC1(C)CC(Cc2cccc(C(F)(F)F)c2)N(C(=O)OC(C)(C)C)C1 (stereo unspecified)	-16%	1%	-10%	4%	.	-13
COc1ccc(-c2cc3c(nn2)-c2ccccc2C3=O)cc1	-61%	2%	16µM*	26µM*	0%	23
CC(C)C[C@H](NC(=O)[C@H](CO)NC(=O)[C@@H]1CCCN1C(=O)[C@H](Cc1ccc(O)cc1)NC(=O)[C@H](CC(C)C)NC(=O)[C@H](CC(C)C)NC(=O)[C@@H]1CCCN1C(=O)[C@@H](NC(=O)[C@H](CO)NC(=O)[C@H](CO)NC(=O)[C@H](CO)NC(=O)[C@H](CO)NC(=O)[C@@H]1CCCN1C(=O)[C@@H](NC(=O)[C@@H](N)CO)C(C)C)[C@@H](C)O)C(=O)N[C@@H](C)C(=O)N[C@@H](CC(C)C)C(=O)N1CCC[C@H]1C(=O)N[C@@H](C)C(=O)N1CCC[C@H]1C(=O)O	.	.	.	.	11%	.
CCCCc1c(-c2ccccc2Br)ncn1CCc1ccccc1OC	.	.	21µM*	15µM*	.	-79*
O=C(CCC(=O)N1CCCCCC1)NCc1ccc(F)cc1	40%	20%	0%	-4%	2%	-2
CC(=NNC(=S)N1CCCCC1)c1cccc(C)n1	-53%	0.35µM*	0.018µM*	0.0092µM*	.	0
CCOC(=O)c1cc(-c2ccc(OC)cc2)n(CCC(=O)NCCN2CCC(C)CC2)c1C	-45%	-29%	?	?	4%	?
Cc1ccc(SCC(=O)Nc2ccc(-c3nc4ccccc4[nH]3)cc2)cc1	-42%	?	?	?	0%	18
CCCCn1cc(S(=O)(=O)c2ccc(C)cc2)c(=O)c2cc(F)c(N3CCCCC3)cc21	-24%	-4%	13µM*	18µM*	2%	.
O=C(c1ccccc1F)N1c2nc(-c3ccco3)nn2C2(CCCCC2)[C@@H]2CCCC[C@@H]21	-20%	?	18µM*	?	3%	.
Cc1ccccc1-c1nn(-c2ccc(F)cc2F)cc1CNCCCN(C)C	-26%	-24%	7.3µM*	?	3%	-62*
Cc1c(C(=O)NCCc2ccc(Cl)cc2)sc2nc3n(c(=O)c12)CCC3	-1%	2%	-22%	?	2%	-7
Cc1ccc2cc(C(c3nnnn3CC3CCCO3)N3CCc4ccccc4C3)c(=O)[nH]c2c1 (stereo unspecified)	-9%	26%	?	-29%	5%	-22
COc1ccc(/C=C2\C(=O)ON=C2c2ccccc2)cc1	-43%	-30%	21µM*	?	.	?
COc1cccc(O)c1CN1CCC(C(=O)Nc2ccc(-c3cccc(C)c3)cc2)CC1	13µM*	?	16µM*	?	6%	-95*
COc1cc(F)ccc1-c1csc(C(NC(C)=O)c2ccc(F)c(F)c2)n1 (stereo unspecified)	-44%	5%	?	?	.	-11
CC(=O)c1cccc(S(=O)(=O)Nc2ccccc2N2CCOCC2)c1	1%	0%	-4%	7%	1%	9
SMILES	HepG2 tox	TGFb inhibitor	DT40 TDP1 no CPT	TDP1 cell CPT	TDP1 block	IL1B secr inh
Cc1cc(C)n(-c2nnc(C)n2/N=C/c2ccccc2OCc2ccccc2Cl)n1	1%	?	21µM*	?	0%	-6
CCN(C[C@H]1N[C@@](C)(C(=O)OC)[C@H]2C(=O)N(C)C(=O)[C@@H]12)S(=O)(=O)c1ccc(-c2ccccc2)cc1	-9%	-27%	?	?	2%	-17
CC(C)(C)Sc1ccc2nc3c(n2c1)CCCC3	-29%	0%	5.8µM*	21µM*	-8%	-16
Cc1cc(C)c(Cn2c3ccccc3c3cnn(CC(=O)N4CCCCC4)c(=O)c32)c(C)c1	9%	-1%	-23%	-23%	0%	.
COc1ccc(/C(C)=N/Nc2ccccc2Cl)c(O)c1	0%	2%	-1%	-10%	40µM*	38
O=C(CN1N=C(c2ccccc2)CCC1=O)NCc1ccc(F)cc1Cl	-24%	-21%	?	-28%	0%	.
CCCCCN(CCCCC)C(=O)C(CCC(=O)O)NC(=O)c1ccc(Cl)c(Cl)c1 (stereo unspecified)	-32%	-16%	-11%	-14%	-2%[56.1 µM]	15
O=C(NC(Cc1ccccc1)C(=O)O)/C(=C\c1ccc(Cl)cc1)NC(=O)c1ccco1 (stereo unspecified)	-2%	-4%	-4%	-14%	5%	9
COc1ccccc1NC(=O)COC(=O)c1ccc2c(c1)OCCO2	-16%	4%	?	-13%	0%	23
CC(=O)Nc1cc2c(cc1Cl)-c1ccccc1C2	8%	-3%	-23%	-27%	.	-5
CC(C)COc1ccc(C/C(N)=N/n2cnnc2)cc1	0%	-11%	5.8µM*	5.2µM*	-5%	11
COc1ccccc1N1CCN(C(=O)c2sc3ncn(CC(=O)N4CCC(C)CC4)c(=O)c3c2C)CC1	1%	0%	1.8µM*	?	2%	19
COC(=O)c1c(NC(=O)CCCOc2ccc(C)cc2)sc2c1C(C(=O)OC)CC2 (stereo unspecified)	-16%	?	13µM*	15µM*	1%[12.3 µM]	.
CC1(C)C(C=C(Cl)Cl)C1C(=O)N1CCN(c2ccccc2)CC1 (stereo unspecified)	-22%	-20%	?	?	5%	-4
O=C(OCC(=O)N1CCOCC1)c1ccc2ccccc2c1O	-25%	10%	-18%	-28%	-1%	19
